Measurements: ChEMBL document CHEMBL3988442, “University of Dundee, Small-Polar-MMV Screening Library” (2021)
The whole screen tested about 48,000 compounds, of which about 13,000 (27%) showed an effect of 50% or more. Some of the results follow.

test system: Wolbachia pipientis; assay: Anti-Wolbachia Cell-Based Screen; format: functional; set-up: scale not given: in the data most compounds retested in dose-response had high values; conditions: 5 µM

Structure (SMILES) | Percent Effect
Cc1nc(C2CCCNC2)cc(N(C)CCc2ccccc2)n1 (stereo unspecified) | 1.735%
CCCc1noc(C(C)N2CCN(CCn3ccccc3=O)CC2)n1 (stereo unspecified) | -12.82%
N#Cc1cccc(SCCS(N)(=O)=O)c1 | 2.301%
Cc1cnn(CCNCC(=O)NCc2ccccc2)c1 | 3.726%
CC(C)C1CN(C(=O)c2ccccc2)CCS1 (stereo unspecified) | -3.784%
O=C(NC1CC2(CCN(CCO)CC2)Oc2ccccc21)c1csnn1 (stereo unspecified) | -25.87%
Cc1ccc2nc(CN3CCCC3c3cccnc3)cc(O)c2c1 (stereo unspecified) | 7.141%
O=C(CNC(=O)c1ccc(Cl)cc1)Nc1nccs1 | 62.52%
Cc1nc(C)c(-c2ccn(CC(=O)Nc3cnn(C)n3)n2)s1 | -4.351%
CC(=O)N1CCC(c2nccnc2Nc2cnccn2)CC1 | 118.2%
CCOC(=O)C1CN(S(C)(=O)=O)Cc2ncn(CC)c21 (stereo unspecified) | 9.527%
CCCC1C=CCN1C(=O)c1cc(COc2ccc3c(c2)OCO3)[nH]n1 (stereo unspecified) | 106.8%
COc1cccc2c1N(Cc1noc(C(C)(C)C)n1)CCC2 | 5.292%
COc1ccc(-c2cn3c(n2)CO[C@@H](CNCc2nccn2C)C3)cc1 | 1.884%
Cc1ncc(CN2CCN(c3ccc4nncn4n3)C(C)C2)s1 (stereo unspecified) | 100.4%
Cc1noc(C(C)N2CCN(Cc3noc(C4CC4)n3)CC2)n1 (stereo unspecified) | 1.427%
O=C(c1ccc(Cl)cc1)N1CC2(CCNC2)OCc2ccccc21 (stereo unspecified) | 113.7%
CCc1nsc(N2CCN(C(=O)COc3ccccc3)CC2)n1 | -3.89%
O=C(NCC1CCN(CCc2ccccc2)C1)c1c(F)cccc1F (stereo unspecified) | -12.95%
Cc1cc(C)cc(CN2C[C@@H]3OCCN(S(=O)(=O)N(C)C)[C@@H]3C2)c1 | -1.729%
COCCN1CCN(CC(=O)N(C)Cc2ccc(F)cc2)CC1C (stereo unspecified) | 0.8723%
CC1(C)CN(C(=O)c2cnc(-c3ccccn3)nc2)CC[C@]1(C)O | -14.16%
CCCc1ccc(S(=O)(=O)NC2(CC(N)=O)CCC2)cc1 | -11.45%
COc1nccnc1-c1cccc(-c2ccn(CC3COCCO3)n2)c1 (stereo unspecified) | -15.38%
COC(C)c1nc(CN2CCNCC2)cs1 (stereo unspecified) | 8.778%
Cc1cc(C)c2nc(CN3CCC(N4CCOC4=O)CC3)cc(O)c2c1 | -3.092%

Structure (SMILES) | Percent Effect
COC(=O)c1ccoc1CN(C)Cc1cc(OC)c(OC)cc1C | 109.7%
O=C(CCc1ccc(C(F)(F)F)cc1)N1CCCS1(=O)=O | -13.79%
FC(F)(F)c1cc(C2CCCN(c3ncccn3)C2)n2ccnc2n1 (stereo unspecified) | 126.4%
CC(C(=O)NCc1ccc(N2CCCCC2)nc1)n1cncn1 (stereo unspecified) | 91.32%
O=C(NCC1CC1)C1CN(C(=O)NC2CCCC2)Cc2cncn2C1 (stereo unspecified) | 100.7%
Cc1cnc(C)c(N2CCN(CC3CCCO3)CC2)n1 (stereo unspecified) | 94.75%
CCc1ccc(C(=O)NC2CCN(c3cnn(C)c3)C2=O)o1 (stereo unspecified) | 0.5002%
CC(C)(C)c1noc(CN2CCCC(CNS(N)(=O)=O)C2)n1 (stereo unspecified) | -0.7485%
CC(=O)N1CCCC1c1csc(Nc2cnccn2)n1 (stereo unspecified) | -5.394%
CS(=O)(=O)N1CCC(NC(=O)COc2ccccc2Cl)CC1 | 111.5%
O=C(NCc1ccco1)[C@@H]1CC[C@@H]2[C@@H](CCN2Cc2ccc(F)cc2)O1.O=C(O)C(F)(F)F | -0.4343%
Cc1cc(C(=O)N2CCCC3(CN(C)C(=O)O3)C2)c2ccc(F)cc2n1 (stereo unspecified) | -8.064%
O=C(CN1CCCc2cc(F)cc(F)c21)Nc1ccc(Br)cn1 | -2.039%
Cc1ncc2c(n1)CN(CC(=O)Nc1ccncc1)CC2 | 3.82%
CC(C)n1c2ccccc2c2c1cc(C(=O)O)n2C(=O)N(C)C | 98.97%
CC(C)CN1CCc2[nH]cnc2C12CCN(C(=O)c1cc[nH]n1)CC2 | -17.95%
Cc1ccc(CSc2nc(N)cc(NCCS(=O)(=O)N(C)C)n2)cc1 | 94.01%
CN(Cc1ccccc1Cl)C(=O)c1cc(CN2CCC(O)CC2)on1 | -7.03%
CN1Cc2nc[nH]c2C[C@H]1C(=O)NC1CCCCC1 | 0.3029%
COCc1cncc2c1CCN(C(=O)c1ccoc1C)C2 | -16.93%
CC(C#N)NS(=O)(=O)c1cccc(C(C)C)c1 (stereo unspecified) | 0.8918%
Clc1ccccc1C1(c2ccnc(CC3CC3)n2)CCNCC1 | 5.526%
NC(=O)CC1c2cccnc2C(=O)N1Cc1ccccc1 (stereo unspecified) | 97.87%
COCC1CCCN(C(=O)c2ccccc2NCc2cccnc2)C1 (stereo unspecified) | 97.72%
Cc1c(C(C)Nc2ncnc3sccc23)cnn1C (stereo unspecified) | -5.704%
Cn1c(CCNC(=O)Nc2cn[nH]c2)nc2ccc(F)cc21 | -27.77%

Structure (SMILES) | Percent Effect
O=C(C1CCCCN1Cc1nc(-c2ccco2)no1)N1CCCC1 (stereo unspecified) | -6.382%
CCS(=O)(=O)NCCN1CCN(C(C#N)c2ccccc2)CC1 (stereo unspecified) | 106.3%
O=C(c1ccc2c(c1)OCO2)N1CCC(Nc2cccnn2)CC1 | 90.41%
CC(C)N(C)CCCNC(=O)c1cnn(C(C)C)c1C(F)(F)F | 7.835%
Cc1cnc(CN(C)CC2CCCN2c2cccnn2)cn1 (stereo unspecified) | -5.64%
CNC(=O)NCC1CCC2(CCN(C(=O)c3cccnc3)CC2)CO1.O=C(O)C(F)(F)F (stereo unspecified) | 102.7%
CCCOCC1CCN(C(=O)Cn2cccc(OC)c2=O)C1 (stereo unspecified) | -15.28%
CCCC1(CO)CCCN(C(=O)CCCn2nc(C)cc2C)C1 (stereo unspecified) | 0.5939%
Cc1nccn1-c1cc(CNC(=O)C2CCC(=O)N2)ccn1 (stereo unspecified) | -0.872%
Cc1cccc(C(C(=O)NCCCc2ccccn2)N(C)C)c1 (stereo unspecified) | 0.3434%
O=C(O)C(F)(F)F.O=C(c1cocn1)N1CCC2(CC1)COC(COCc1ccccn1)C2 (stereo unspecified) | -10.48%
CCN(CC)C(=O)CN(C)C(=O)c1cc(-c2cccc(Cl)c2)no1 | -12%
COc1cc(C)nc(N2CCN(C(=O)COCC(F)(F)F)CC2)n1 | -18.67%
CC(C)[C@@H]1CN(C(=O)c2ccc3c(c2)CCCO3)C[C@H]1NS(C)(=O)=O | 0.04909%
CCSc1cncc(NCc2ccc(N3CCNC(=O)C3)cc2)n1 | -9.871%
COc1ccc(CC(=O)N2CCCC(c3nncn3C)C2)cc1 (stereo unspecified) | -3.253%
COCCCn1cnnc1CNC(=O)c1[nH]c2c(C)cc(C)cc2c1C | 0.2132%
O=C1NC2(CCN(C/C=C/c3ccccc3)CC2)CC1c1ccccc1 (stereo unspecified) | 1.619%
Cc1nc(C2CCCN2Cc2nc(C)c(C)o2)no1 (stereo unspecified) | -0.5484%
Cc1cc(C)n(CC2CCCN2C(=O)c2ccc3c(c2)OCO3)n1 (stereo unspecified) | 14.69%
Cc1cccc(N(C)S(=O)(=O)c2cc(C(=O)O)cs2)c1 | 112.1%
Cc1nn(C)c2nc(-c3ccccn3)nc(NCCCOC(C)C)c12 | -17.61%
Cc1ccc(C(=O)N2CCC3(CC(N(C)c4ccncn4)C3)C2)cn1 (stereo unspecified) | 100.9%
COc1ccc(-c2nnc(C(C)N3CCOCC3)o2)cc1 (stereo unspecified) | 0.5331%
C[S+]([O-])c1nncn1CC(=O)c1cccc(Cl)c1 (stereo unspecified) | 6.672%
Cc1noc(C)c1CN1CCC2(CC1)CC(Oc1cccnc1)CO2.O=C(O)C(F)(F)F (stereo unspecified) | 0.1924%

Structure (SMILES) | Percent Effect
COc1ccc(OC)c(CN(C(=O)c2ccc(C)[nH]c2=O)C2CC2)c1 | -3.072%
CC(NC(N)=O)C(=O)N1CCCN(Cc2nccn2C(C)C)CC1 (stereo unspecified) | -6.463%
O=C(Nc1ccnc2ccnn12)c1ccc(NC2CC2)nc1 | -6.003%
CNS(=O)(=O)c1cccc(C(C)NCc2ccc(F)cc2F)c1 (stereo unspecified) | 0.5272%
Cn1ccnc1-c1nccn1-c1cccc(CN2CCCC2)c1 | -8.491%
CCN1CCOC(CNCc2csc(C)n2)C1 (stereo unspecified) | 88.2%
CN1C(=O)COc2ccc(C(=O)Cn3cnc4ccccc4c3=O)cc21 | 102.3%
CN(C)C(=O)N1CCn2c(Cn3cccn3)cnc2C1 | -38.04%
CCC(CO)N(Cc1ccccn1)C(=O)c1ccc(F)c(F)c1 (stereo unspecified) | -4.122%
CCOC1CCN(C(=O)NCCc2ccn(-c3ccccc3)n2)CC1 | 152.6%
Cc1ccccc1N1CCCN(C(=O)CCCn2ccnc2C)CC1 | 7.495%
CCS(=O)(=O)c1ccc(N2CCC(NC(=O)C3CCCCC3)CC2)cc1 | 14.13%
CN1CCC(N(C)CCC(=O)N2CCN(Cc3cccc(F)c3)CC2)C1 (stereo unspecified) | -12.08%
CCCN(Cc1nccn1C)C(=O)c1cc(C(C)C)on1 | -14.15%
CC(C)C(C)N(C)C(=O)COc1ccccc1C#N (stereo unspecified) | 106.3%
COc1c(F)cc(CN2CCCC3(CC2)CNC(=O)O3)cc1Cl (stereo unspecified) | -2.576%
Cc1cc(NC(=O)N2CCC[C@@H]2CO)nn1-c1cccc(Cl)c1 | -10.34%
Cc1nnc(CN2CCC(Oc3ccc(F)cc3)CC2)o1 | -12.54%
Cc1noc([C@H]2C[C@H]3OCC[C@H]3N(S(=O)(=O)C3CC3)C2)n1 | 5.212%
Cc1noc(C)c1CSc1nc(=O)ccn1C(C)C | -1.27%
COCCC(=O)N1C[C@@H]2COC[C@]2(COCc2cccnc2)C1 | -10.08%
CCCNCc1cc2c(C)cc(C)cc2n2c(=O)n(C)nc12 | -10.06%
CC(CC#N)n1ccc(C(F)(F)F)n1 (stereo unspecified) | 86%
